MARV entry inh: Marburg virus entry inhibition; Marburg virus pseudotype entry/binding inhibition, cell-based; Potency, µM (top dose mostly 49.2 µM), for inactives: top-dose activity change, negative = inhibition, most hits filed as inhibitors; 18,000 compounds, 6.5% hits; AID 720532
LASV entry inh: inhibitors of Lassa virus binding or entry into cells | Potency, µM (top dose mostly 49.2 µM), for the others: at the highest dose activity change, negative = inhibition, usual class: inhibitors | 18,000 compounds, 4.1% hits | Lassa virus pseudotyped entry inhibition, cell-based qHTS
* = called active by the depositor; ? = inconclusive; / = no result given; ! = repeats disagree; [ ] = another dose, or the depositor's remark. The list is not random: actives were taken first. Their share in the collection is about 7.1%. Calls come from the whole dose curve; tested in HEK293 cells. % is set by controls: 0 for no effect and ±100 for the full control effect; potency is the fitted concentration of half-maximal effect.

SMILES	MARV entry inh	LASV entry inh
C#C[C@]1(O)CC[C@H]2[C@@H]3CCC4=CC(=O)CC[C@@H]4[C@H]3C(=C)C[C@@]21CC	8%	-20%
C[C@@H](NCCCc1cccc(C(F)(F)F)c1)c1cccc2ccccc12	6.3µM*	16µM*
Clc1ccc(C2(Cn3cncn3)OCCO2)c(Cl)c1	-10%	-19%
COc1cc2c(cc1O)-c1c(O)c(OC)cc3c1[C@H](C2)N(C)CC3	-28%	4%
COC(=O)C1=C(C)N(CC2CC2)C(N(C)Cc2ccc(OC)cc2)=NC1c1ccccc1 (centres undefined)	-14%[8.59 µM]	8%[8.59 µM]
CN(C)CC[C@@H](c1ccccc1)c1ccccn1	-2%[17.8 µM]	-13%[17.8 µM]
OC[C@H]1O[C@@H](n2cnc3c(NCc4ccco4)ncnc32)[C@H](O)[C@@H]1O	13µM*	?
CCN(CC)CC1CCN(c2ncc3ncnc(Nc4ccc(F)c(Cl)c4)c3n2)CC1	3.5µM*	?
CC[N+](CC)(CC)CCC(O)(c1ccccc1)C1CCCCC1 (centres undefined)	5%[17.8 µM]	-10%[17.8 µM]
CO[C@@]12C[C@@H](COC(=O)c3cncc(Br)c3)CN(C)[C@H]1Cc1cn(C)c3cccc2c13	-1%	4%
O=C1Nc2cccc(Br)c2[C@@]12O[C@H](COc1ccccc1)CC1=CCC[C@H]12	22%[8.59 µM]	-21%[8.59 µM]
O=C1NCC2(CCN(CCc3ccccc3)CC2)O1	-10%	-8%
COCOc1c2c(c(OCOC)c3c(OCOC)cccc13)C(=NNS(C)(=O)=O)C1=C2CCCC1	1%[8.59 µM]	-3%[8.59 µM]
OC(CCN1CCCC1)(c1ccccc1)C1CCCCC1 (centres undefined)	16µM*	-20%
CCOC(=O)c1c(C)[nH]c2ccc3c(c12)CN1CCc2cc(OC)ccc2[C@@H]1O3	5.6µM*	?
CC1=CC[C@@H](C)O[C@@]2(C1)C(=O)Nc1ccccc12	-9%[8.59 µM]	22%[8.59 µM]
CCN1C(=O)NC(c2ccco2)C(C(=O)OC)=C1C (centres undefined)	5%[8.59 µM]	-20%[8.59 µM]
CCc1cc(OC)c(C[C@H](C)N)cc1OC	?	-13%[107 µM]
COC(=O)C12CC3=CCC4C(=O)N(c5ccccc5)C(=O)C4C3Cc3ccccc3[C@H]1CNC2=O (some centres undefined)	5%[8.59 µM]	21%[8.59 µM]
CC(=O)Nc1c2sscc-2n(C)c1=O	11µM*	10µM*
O=C(O)c1cc(O)c(O)c(O)c1	3.2µM*	11µM*
Cc1ccc(C#C[C@@H]2C=C[C@H](Oc3ccc4c(c3)OCO4)[C@@H](CO)O2)c(C)c1	11%[8.59 µM]	2%[8.59 µM]
C=C(C)C(O)C=Cc1ccc(Br)cc1 (centres undefined)	?	35%[8.59 µM]
C=C[C@]1(C)C[C@@H](OC(=O)CSC(C)(C)CNC(=O)[C@H](N)C(C)C)[C@]2(C)[C@H](C)CC[C@]3(CCC(=O)[C@H]32)[C@@H](C)[C@@H]1O	13µM*	0%
COc1ccc(CCN(C)CCCC(C#N)(c2cc(OC)c(OC)c(OC)c2)C(C)C)cc1OC (centres undefined)	32µM*	-10%
SMILES	MARV entry inh	LASV entry inh
Cc1cc2c(c(=O)n1Cc1ccccc1)[C@H]1O[C@](CCCCN3C(=O)c4ccccc4C3=O)(Cc3ccccc31)O2	15%[8.59 µM]	3%[8.59 µM]
C[C@H]1O[C@@H](O[C@H]2CC[C@@]3(C)[C@H](CC[C@@H]4[C@@H]3C[C@@H](O)[C@]3(C)[C@@H](C5=CC(=O)OC5)CC[C@]43O)C2)C[C@H](O)[C@@H]1O[C@H]1C[C@H](O)[C@H](O[C@H]2C[C@H](O)[C@H](O[C@@H]3O[C@H](CO)[C@@H](O)[C@H](O)[C@H]3O)[C@@H](C)O2)[C@@H](C)O1	0.28µM*	0.35µM*
Oc1ccc2c3c1O[C@H]1c4[nH]c5c(c4C[C@@]4(O)[C@@H](C2)N(CC2CC2)CC[C@]314)C[C@]1(O)[C@H]2Cc3ccc(O)c4c3[C@@]1(CCN2CC1CC1)[C@@H]5O4	3%	-10%
c1ccc(Oc2ccc(Nc3ncc(-c4ccccc4)o3)cc2)cc1	5%	/
CC(=O)Oc1cccc(O)c1	-11%	-3%
CC(=O)C1CCC2C3CCC4CC(O)CCC4(C)C3CC(O)C12C (centres undefined)	0%	17%
CC(=O)OC[C@H]1O[C@H](CC=NO[C@H](C)CN2CCCCc3nc(C)c(C)cc32)C=C[C@@H]1OC(C)=O	-21%[8.59 µM]	-17%[8.59 µM]
O=C(Cn1cc(COc2ccc(-c3ccc(Br)cc3)cc2)nn1)c1ccc(O)cc1	-8%	/
Cc1nc(Nc2ncc(C(=O)Nc3c(C)cccc3Cl)s2)cc(N2CCN(CCO)CC2)n1	13µM*	?
CN(C)CC/C=C1/c2ccccc2COc2ccccc21	?	3%
C[C@@H](COc1ccccc1)N(CCCl)Cc1ccccc1	-28%[17.8 µM]	20%[17.8 µM]
